# The campaign covered roughly 16,000 compounds. About 5,700 (36%) were called active. About 24% were inconclusive and are not listed. Calls follow the shape of the dose curve; as a rule, active = well fitted curve in the direction sought with a large enough effect; inconclusive = small, poorly fitted or top-dose-only effect, or effect the other way; inactive = no such curve, though single readings can be large or run the other way. Some of the results follow.
# Biological target: Cytochrome P450 1A2 (Homo sapiens) (UniProt P05177)
# Assay: Cytochrome panel assay with activity outcomes
# Conditions: recombinant CYP, pro-luciferin dealkylation, luminescence, p450-cyp1a2; series mostly up to 57.1 µM; activity, negative = inhibition: at the top concentration
# % is scaled to controls: 0 for no effect and ±100 for the full control effect.
# Chain of Cytochrome P450 1A2 (Homo sapiens) (P05177 whole entry, looked up): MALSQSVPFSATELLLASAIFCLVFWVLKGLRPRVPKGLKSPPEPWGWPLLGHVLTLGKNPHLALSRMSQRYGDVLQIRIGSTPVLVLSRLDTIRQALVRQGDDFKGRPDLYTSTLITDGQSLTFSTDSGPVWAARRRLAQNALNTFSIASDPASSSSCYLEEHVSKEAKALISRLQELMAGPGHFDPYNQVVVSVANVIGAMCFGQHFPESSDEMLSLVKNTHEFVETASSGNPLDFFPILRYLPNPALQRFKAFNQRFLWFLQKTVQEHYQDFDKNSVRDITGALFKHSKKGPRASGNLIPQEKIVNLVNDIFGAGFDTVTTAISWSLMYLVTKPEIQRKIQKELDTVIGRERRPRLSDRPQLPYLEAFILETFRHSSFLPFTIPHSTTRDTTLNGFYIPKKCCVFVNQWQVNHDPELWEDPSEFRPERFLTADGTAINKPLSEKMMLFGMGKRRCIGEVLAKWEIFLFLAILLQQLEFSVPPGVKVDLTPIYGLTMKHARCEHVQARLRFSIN
Structure (SMILES),"activity, negative = inhibition",AC50
COc1ccc(CNc2nc(-c3c(C)noc3C)nc3ccccc23)c(OC)c1,–,0.794 µM (active)
O=C(O)c1ccccc1Nc1cccc(OCc2ccc3ccccc3n2)c1,–,1 µM (active)
NCCSCCc1ccccc1,–,5.01 µM (active)
Cc1nc2ccccn2c1/C(O)=C1\C(=O)C(=O)N(CCN2CCOCC2)C1c1cccnc1 (stereo not drawn),-17.5% (inactive),–
O=C(CC1C(=O)N(c2ccc(Cl)cc2)C(=S)N1CCc1ccncc1)Nc1ccc(F)cc1 (stereo not drawn),–,5.01 µM (active)
O=S(=O)(NCCNC/C=C\c1ccc(Br)cc1)c1cccc2cnccc12,–,2 µM (active)
COC(=O)[C@H](C)NC(=O)[C@@H](C)CO,-7.75% [at 11.4 µM] (inactive),–
Cc1cc(=O)oc(C)c1C(=O)NCc1cccnc1,–,4.47 µM (active)
Cc1nc2c(n1C1CCCCC1)C(=O)c1ccccc1C2=O,–,6.31 µM (active)
Clc1ccc2c(NC3CCC(N4CCCCC4)CC3)ccnc2c1 (stereo not drawn),-15.7% [at 2.29 µM] (inactive),–
CC(=O)Nc1ccc(N2C(=O)CC(c3ccccc3)CC2=O)cc1,-0.528% (inactive),–
COC(=O)C1=C(C)NC2=C(C(=O)CCC2)C1c1cn(Cc2ccc(Cl)cc2Cl)nc1-c1ccccc1 (stereo not drawn),-11.8% (inactive),–
Cc1cccc(CN2CCN(CC(=O)O)C2=O)c1,9.94% (inactive),–
COC(=O)c1c(C)oc2ccc(N(C(=O)c3ccncc3)S(=O)(=O)c3ccccc3)cc12,–,11.2 µM (active)
CNc1nc(Cl)nc(NC(C)(C)C)n1,–,8.91 µM (active)
O=c1c(-c2cccc(F)c2)nc2cncnc2n1-c1ccccc1,–,10 µM (active)
CC(=O)Nc1ccc([N+](=O)[O-])cn1,–,17.8 µM (active)
Cc1ccc(S(=O)(=O)N(C)c2cc(S(=O)(=O)N3CCC(C)CC3)c(C)cc2C)cc1,9.58% (inactive),–
N#Cc1ccc(CN2CC3(CCN(C(=O)c4cc(C(F)(F)F)cc(C(F)(F)F)c4)CC3)C2)cc1,-2.91% (inactive),–
Cc1ccc(C(=O)N2CCN(c3cc(=O)[nH]nc3-c3ccccc3)CC2)cc1,-1.63% (inactive),–
COc1ccc(CNc2ncnc3ccc(-c4ccc(N(C)C)cc4)cc23)c(OC)c1,–,2.51 µM (active)
COc1ccc(/C=C(/C(=O)Nc2ccccc2C(=O)NC(C)C)c2ccccc2)cc1,–,15.8 µM (active)
O=C(Nc1ccc(Cl)cc1)c1cnc(-c2ccccc2)nc1-c1ccccc1,–,0.708 µM (active)
CC12CS(=O)(=O)CC1SC(=S)N2c1ccccn1 (stereo not drawn),-6.29% (inactive),–
CCc1cc(C(c2ccccc2OC)N2CCOCC2)c(NC(=O)c2ccccc2)s1 (stereo not drawn),-23.9% (inactive),–
N#CN(CC(N)=O)c1nc(N2CCCCC2)nc(N2CCCCC2)n1,–,2 µM (active)
Cc1cc(Cl)ccc1OCC(=O)Nc1nc(N)nc(N)n1,2.06% [at 2.29 µM] (inactive),–
O=c1cc(O)cc(/C=C\c2ccc(O)c(O)c2)o1,-7.95% (inactive),–

# — PubChem BioAssay AID1851 (National Center for Advancing Translational Sciences (NCATS), 2009)
